# Compounds without any hit were thinned out: in the full panel of roughly 83,000, 20% have a hit.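 A percent growth of 40 corresponds to 60% growth inhibition; 0 means no net growth; -100 means all cells died. Active threshold: below 10.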 Unmarked numbers belong to inactive results. Active and inactive are the calls of the source.
# Legend:
# Experiment in all cases: NCI-60 one-dose screen, 48 h (100 = growth as untreated, 0 = no growth, -100 = all killed)
# Conditions in all cases: 10 µM
# [1] = system: SK-MEL-2 melanoma
# [2] = system: EKVX NSCLC
# [3] = system: SN12C renal
# [4] = system: TK-10 renal
# [5] = system: ACHN renal
# [6] = system: CAKI-1 renal
# [7] = system: A498 renal
# [8] = system: CCRF-CEM leukemia
# [9] = system: MOLT-4 leukemia
# [10] = system: UO-31 renal
SMILES,growth [1],growth [2],growth [3],growth [4],growth [5],growth [6],growth [7],growth [8],growth [9],growth [10]
Cc1ccc(C)c(COc2cc(NC(=O)c3ccc4c(c3)OCO4)ccc2N(C)S(C)(=O)=O)c1,37.6%,29.6%,27.2%,54.1%,29.3%,15.6%,-11.3% (active),13.2%,7.75% (active),–
Cc1ccc(NC(=S)NNC(=S)Nc2ccc(C)cc2)cc1,66.1%,92.7%,68.1%,86.7%,77.1%,67.8%,73.4%,43.9%,45.3%,–
CC(C)C1=C(O)C2=C(C(=O)C1=O)[C@@]1(C)CCCC(C)(C)[C@@H]1CC2,97.7%,67.1%,81%,81.5%,59.6%,15%,–,41.5%,44.2%,–
CS(=O)(=O)c1nccc(-c2c(-c3cccc(OCCc4ccccc4)c3)nc3sccn23)n1,107%,98.6%,95.5%,–,101%,85.7%,91.7%,91.3%,84.5%,71.5%
COc1ccccc1N1CCCSC1=Nc1ccccc1,121%,110%,91.6%,–,114%,–,99.8%,67.6%,62.1%,81.2%
Cc1ccc(C(SCC(N)C(=O)O)(c2ccc(C)cc2)c2ccc(C)cc2)cc1 (configuration not stated),-52.1% (active),-8.36% (active),42.3%,–,60.3%,–,46.3%,6.77% (active),7.71% (active),25.3%
COc1ccc2c(c1)CC=C1[C@@H]2CC[C@]2(C)C(=O)/C(=N/O)C[C@@H]12,115%,76.6%,82.7%,92.7%,74.4%,6.9% (active),–,33.1%,63.3%,–
COc1ccc(Nc2cnc3cc(NS(=O)(=O)c4ccc(C)cc4)ccc3n2)cc1,65.5%,–,85.9%,94.7%,90.3%,61.5%,77.9%,90%,57.5%,59.3%
CC(C)(O)CCl,153%,–,106%,111%,108%,103%,106%,–,107%,107%
OC(CCN1CCCC1)(c1ccccc1)C1CCCCC1 (configuration not stated),111%,97.5%,95.9%,108%,94.7%,–,116%,98.2%,109%,–
CC1C(=NC(=O)c2cnccn2)C(C)C(c2ccc(Cl)cc2)NC1c1ccncc1 (configuration not stated),104%,88.6%,93.3%,130%,91.5%,–,115%,79.5%,78.5%,–
c1ccc2c(c1)Cc1ccccc1N2CCN1CCCCC1,97%,101%,–,104%,89.6%,90.7%,107%,98.7%,83.3%,83.8%
COc1cccc(N=Nc2cccc(OC)c2)c1,94.4%,83.5%,–,95.9%,93%,94.2%,86.4%,90.8%,79.5%,88.2%
COc1ccc(/C=c2\sc3n(c2=O)C(c2cc(OC)c(OC)c(OC)c2)C=C(c2ccc(OC)c(OC)c2)N=3)cc1OC (configuration not stated),106%,101%,93.9%,105%,–,105%,94.5%,64.4%,79.5%,–
Cc1ccc(C(C)C)c(O)c1NC(=O)OC(C)C,96.6%,92.3%,91.9%,116%,–,121%,91.5%,104%,–,–
COC(=O)CC[C@@H](C)[C@H]1CC[C@H]2[C@@H]3CC[C@@H]4C[C@H](O)CC[C@]4(C)[C@H]3C[C@H](O)[C@]12C,87.7%,103%,97.8%,92.7%,99.1%,–,119%,86.3%,76.4%,–

SMILES,growth [1],growth [2],growth [3],growth [4],growth [5],growth [6],growth [7],growth [8],growth [9],growth [10]
NS(=O)(=O)c1ccc(Br)cc1,101%,90.3%,–,90.4%,107%,95.3%,115%,104%,92.7%,97.1%
CCCCCCCCCCCC[n+]1c(C)cc(N)c2ccccc21,-52.1% (active),14.5%,7.94% (active),7.85% (active),12%,25.7%,–,9.62% (active),-24.1% (active),–
O=C1/C(=C/c2ccc3c(c2)OCO3)SC(=S)N1C1c2ccccc2Oc2ccccc21,115%,96.8%,–,101%,91.2%,92.8%,101%,86.7%,96.5%,74.2%
O=C1/C(=C/c2ccc([N+](=O)[O-])s2)Oc2cc(Cl)ccc21,-49.9% (active),–,-2.52% (active),-26.8% (active),-70.5% (active),52.8%,102%,-9.78% (active),2.92% (active),-92% (active)
Cc1ccc(N=Nc2ccccc2)cc1,97.6%,94.8%,–,95.1%,107%,96.4%,104%,99%,95.5%,94.8%
COc1ccc2c(c1)C(=O)/C(=C/c1ccc([N+](=O)[O-])o1)O2,-68.7% (active),–,-30.4% (active),-93.1% (active),-80.9% (active),-69.8% (active),-50.5% (active),3.49% (active),-37.2% (active),-91.9% (active)
C#CC(C)(O)[C@@H]1C[C@H](CC(=O)O)C1(C)C (some centres not stated),108%,–,108%,114%,110%,96%,110%,137%,114%,87.1%
COc1ccc(N=Nc2cc(OC)c(OC)c(OC)c2)cc1,74.1%,77.3%,–,84.7%,80.2%,70.2%,73.5%,65.6%,78%,58.6%
O=C(O)COc1c(Cl)cc([N+](=O)[O-])cc1Cl,101%,102%,–,99%,106%,99.9%,97.5%,92.5%,80.6%,94.2%
O=C1c2c(c(=O)[nH]c3ccccc23)CCN1Cc1ccccc1,127%,92.4%,97.4%,119%,91.8%,–,110%,100%,105%,–
COc1cc(C2CC(c3ccc4c(c3)OCO4)=NN2c2ccccc2)cc(OC)c1OC (configuration not stated),108%,89.4%,90.9%,112%,–,75.4%,97.9%,80.8%,82.3%,–
COc1cccc2ccc(CC(O)(c3ccccc3)c3ccccc3)nc12,85.1%,–,93.8%,128%,84.3%,87.2%,102%,95.7%,88.6%,59.8%
Clc1ccc(Cc2ccncc2)cc1,121%,101%,95.4%,130%,–,130%,104%,104%,114%,–
Cn1cnc([N+](=O)[O-])c1/C=C1\Oc2ccc(Br)cc2C1=O,83.1%,–,98.6%,99.7%,68.8%,87.3%,100%,2.63% (active),60.2%,67.6%
O=C(CI)OCC(COC(=O)CI)OC(=O)CI,83.1%,–,76.8%,78.9%,11.2%,-17.6% (active),108%,–,44.4%,-89.8% (active)
O=C1CC(SC(=S)C2CCCC2=O)C(=O)N1 (configuration not stated),96.9%,–,99.3%,108%,103%,102%,100%,101%,96.5%,92.3%

# — PubChem BioAssay (NCI)
